# Laboratory results published in PubChem BioAssay.
# Legend:
# [1] = tested on: Human papillomavirus type 1a protein E7 (residues 44-93); test: small molecules binding HPV E7 44-93 – biochemical, small-molecule microarray, residues 44-93, 635 nm fluorescence, primary screen (AID 1108); conditions: fluorescence 635 nm, higher = more signal;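 further: E7 fragment applied at 1 µg/mL in TBST for 1 h at 4 C; score combines spot fluorescence with its signal to noise ratio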
# [2] = hepatitis C replication reporter changes, two-sided – Huh7 cells, luciferase reporter, HCV replication inhibitor project, primary screen (AID 1109); conditions: Huh7 HCV replicon luciferase reporter, 48 h; higher = more signal;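 further: huh7 hepatoma cells harbouring a luciferase neomycin HCV replicon reporter; luciferase luminescence as measure of HCV replicon replication; test concentration not given here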
# [3] = target: Left-right determination factor 2 (Homo sapiens) (UniProt O00292); test: small molecules binding LEFTY2 protein – biochemical, small-molecule microarray, 635 nm fluorescence scan, primary screen (AID 1110); conditions: higher = more signal
# Left-right determination factor 2 (Homo sapiens), sequence (O00292 whole entry, looked up): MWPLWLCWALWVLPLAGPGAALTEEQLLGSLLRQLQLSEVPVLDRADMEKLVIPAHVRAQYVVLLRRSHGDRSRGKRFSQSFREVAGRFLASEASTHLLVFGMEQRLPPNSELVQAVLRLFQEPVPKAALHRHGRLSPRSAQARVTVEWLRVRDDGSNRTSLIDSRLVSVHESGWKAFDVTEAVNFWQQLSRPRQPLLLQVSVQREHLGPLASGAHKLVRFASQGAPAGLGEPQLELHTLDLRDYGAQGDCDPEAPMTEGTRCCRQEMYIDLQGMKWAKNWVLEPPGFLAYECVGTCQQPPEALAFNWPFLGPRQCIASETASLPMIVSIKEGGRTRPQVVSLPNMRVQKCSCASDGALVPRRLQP
# [4] = target: Calmodulin-1 (Homo sapiens) (UniProt P0DP23); test: small molecules binding calmodulin-1 with EGTA – biochemical, small-molecule microarray, Cy5-labelled CALM1, profiling panel (AID 1111); conditions: Cy5-CALM1 binding fluorescence, higher = more signal;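 further: labelled calmodulin applied in Tris saline Tween buffer holding calcium plus EGTA and DTT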
# [5] = target: Calmodulin-1 (Homo sapiens) (UniProt P0DP23); test: small molecules binding Ca-loaded calmodulin-1 – biochemical, small-molecule microarray, Cy5-labelled CALM1, plus calcium, artefact control for SMM control-protein annotation, profiling panel (AID 1112); conditions: Cy5-CALM1 binding fluorescence, higher = more signal;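 further: score merges spot fluorescence with signal to noise from triplicate slides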
# [6] = probe aWnt5a binding to arrayed compounds – biochemical, biotinylated probe, 635/667 nm fluorescence, primary screen (AID 1113); conditions: small-molecule microarray, higher = more signal;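 further: score merges 667 nm fluorescence intensity with signal-to-noise per printed feature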
# [7] = probe aShh binding to arrayed compounds – biochemical, biotinylated probe, 635/667 nm fluorescence, primary screen (AID 1114); conditions: small-molecule microarray, higher = more signal;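 further: probe is biotin-labelled aShh protein from a stem cell growth factor screen; measures binding of labelled protein to compounds printed on the slide; score merges feature fluorescence at 667 nm with signal-to-noise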
# [8] = probe aNog binding to arrayed compounds – biochemical, biotinylated probe, 635/667 nm fluorescence, primary screen (AID 1115); conditions: small-molecule microarray, higher = more signal;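 further: probe is biotinylated aNog protein used at 0.15 µg/mL for 1 h at 4 C; z-score combines 667 nm fluorescence of each spot with its signal to noise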
# [9] = target: Torsin-1A-interacting protein 1 (Homo sapiens) (UniProt Q5JTV8); test: compound microarray binding of lysate hLAP1 – cell lysate, small-molecule microarray, COS7 lysate, 635/667 nm fluorescence, primary screen (AID 1116); conditions: 635 nm fluorescence, higher = more signal
# Torsin-1A-interacting protein 1 (Homo sapiens), sequence (Q5JTV8 whole entry, looked up): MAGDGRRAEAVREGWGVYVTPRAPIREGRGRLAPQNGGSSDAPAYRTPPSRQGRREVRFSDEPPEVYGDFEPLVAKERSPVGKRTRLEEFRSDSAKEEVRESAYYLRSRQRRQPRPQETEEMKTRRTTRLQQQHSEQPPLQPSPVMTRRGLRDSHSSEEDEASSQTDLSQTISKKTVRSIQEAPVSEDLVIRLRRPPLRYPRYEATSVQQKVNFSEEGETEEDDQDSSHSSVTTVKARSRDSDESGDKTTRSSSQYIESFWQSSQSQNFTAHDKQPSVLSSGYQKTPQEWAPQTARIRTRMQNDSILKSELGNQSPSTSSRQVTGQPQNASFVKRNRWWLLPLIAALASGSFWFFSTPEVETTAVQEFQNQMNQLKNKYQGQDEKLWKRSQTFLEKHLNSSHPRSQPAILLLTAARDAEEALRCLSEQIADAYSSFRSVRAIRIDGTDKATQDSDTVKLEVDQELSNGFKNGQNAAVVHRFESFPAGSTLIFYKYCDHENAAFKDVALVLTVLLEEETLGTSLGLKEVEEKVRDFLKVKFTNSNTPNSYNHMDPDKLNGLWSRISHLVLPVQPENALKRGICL
# [10] = target: Alpha-bungarotoxin (Bungarus multicinctus) (UniProt P60615); test: compounds binding labelled alpha-BTX control protein – biochemical, small-molecule microarray, Alexa647 label, 635/667 nm fluorescence, artefact control for SMM control protein annotation, profiling panel (AID 1117); conditions: alpha-BTX-A647 binding fluorescence, higher = more signal
# Alpha-bungarotoxin (Bungarus multicinctus), sequence (P60615 whole entry, looked up): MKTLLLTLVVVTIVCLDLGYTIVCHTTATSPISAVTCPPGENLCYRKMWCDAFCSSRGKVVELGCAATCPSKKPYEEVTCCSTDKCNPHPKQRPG
SMILES,composite z-score [1],z-score [2],composite z-score [3],composite z-score [4],composite z-score [5],composite z-score [6],composite z-score [7],composite z-score [8],composite z-score [9],composite z-score [10]
CON=C1c2cc(OC)ccc2O[C@H](c2cccc(OC)c2)[C@H]1O,0.365,7.91,0.601,-0.332,-0.729,-0.0165,0.172,-0.0211,0.646,-0.0531
CCOC(=O)CCN1C(=O)[C@H]2[C@H]3[C@H](O)[C@H](O)CC(=NO[C@@H]4O[C@H](CO)[C@@H](O)[C@H](O)[C@H]4O)[C@@H]3CC[C@H]2C1=O,1.21,0.891,0.809,-0.896,-1.99,-0.0417,0.296,-0.0784,0.533,0.844
O=C1C2=CC[C@H]3C(=O)N(C4CCCCC4)C(=O)[C@H]3[C@H]2[C@H](O)[C@@H]2O[C@H]12,-1.46,-5.43,-0.0026,-0.883,-0.828,-0.206,-0.282,-0.307,-0.11,-0.635
CON=C(C)CCN1CCc2nc(-c3ccccc3)c(-c3ccccc3)cc2C1,-0.539,-4.3,-0.117,0.709,0.0504,-0.219,-0.0011,0.107,0.0735,-0.107
C[C@H]1CC[C@H]2C(=O)N[C@H](Cc3ccccc3)C(=O)N2[C@@H]1c1ccccc1,-1.38,-0.283,0.395,-0.742,-0.194,-0.127,0.37,-0.0428,0.51,-0.009
CC(=O)OC[C@H]1O[C@H](C#CCCc2ccccc2)C=C[C@@H]1OC(C)=O,-0.515,-1.12,0.751,-0.288,-0.715,-0.0721,0.0204,0.0658,0.128,1.53
CC(C)=NO[C@@H](C)c1cn([C@H](CO)Cc2ccccc2)nn1,0.833,1.13,0.802,-0.03,-0.408,0.0044,-0.0794,-0.35,0.541,0.392
CO[C@@H]1COC(=O)[C@H](COCc2ccccc2)NC(=O)CC=C[C@@H](C)[C@H](OC)COC(=O)[C@@H](C)NC(=O)CC=C[C@H]1C,-0.747,-0.536,0.583,-1.78,-2.61,-0.18,0.0062,-0.643,0.343,-1.31
CC(C)CON=C1[C@H]2CCn3c(=O)n(C)c(=O)n3[C@H]2[C@H](O)[C@@H]2O[C@H]12,0.274,0.104,0.494,-0.0875,-0.609,-0.127,0.0796,-0.232,0.18,0.255
CO[C@H]1C[C@@H]2C[C@H](O)CC(CC(=O)O[C@@H](C=CCC(C)C)C[C@@H]3CC[C@H](C)[C@@H](C1)O3)O2,1.27,-0.763,0.748,-0.126,-0.468,-0.0194,0.0815,-0.447,0.536,1.63
CC(C)C(=O)N[C@H]1CCCN1C(=O)C=Cc1ccccc1,0.531,-0.206,0.681,-0.266,-0.306,0.0495,0.3,0.254,0.289,0.0359
O=C1[C@H]2[C@H]3[C@H](O)[C@H](O)CC(=NOC[C@@H](O)COCc4ccco4)[C@@H]3CC[C@H]2C(=O)N1c1cccc(Oc2ccccc2)c1,-0.645,-0.739,0.103,0.0705,-0.511,-0.0758,-0.289,-0.29,-0.0841,0.534
CC(C)=CCCC(C)=CCON=C1C[C@@H](O)[C@@H](O)[C@@H]2[C@@H]3C(=O)N(c4cccc(Oc5ccccc5)c4)C(=O)[C@@H]3CC[C@H]12,1.32,0.237,0.323,0.322,0.321,-0.148,0.0483,-0.0129,0.173,-0.0168
COC(=O)[C@H](C)NC(=O)CC=C[C@@H](C)[C@@H]1C=C[C@H](O)[C@@H](CO)O1,0.075,-0.0833,1.14,-0.698,-1.35,-0.0799,-0.0474,-0.0926,0.326,-0.392
CC(CCN1CCc2nc(-c3ccccc3)c(-c3ccccc3)cc2C1)=NO[C@H](C)c1cn([C@H](CO)Cc2ccccc2)nn1,-0.93,-2.3,0.332,0.0521,0.509,-0.0242,-0.16,-0.0309,0.34,1.2
C#CCCCON=C1C[C@@H](O)[C@@H](O)[C@@H]2[C@@H]3C(=O)N(C4CCCCC4)C(=O)[C@@H]3CC[C@@H]12,0.428,-0.0098,0.321,-0.346,-0.342,-0.0685,-0.212,-0.494,0.366,0.281
CC(C)=CCCC(C)=CCON=C1C[C@@H](O)[C@@H](O)[C@@H]2[C@@H]3C(=O)N(Cc4ccc5c(c4)OCO5)C(=O)[C@@H]3CC[C@H]12,1.38,-1.45,0.546,-0.588,-1.11,-0.0346,-0.2,-0.28,0.142,0.168
CC1(C)O[C@H]2OC([C@H](O)CON3C(=O)c4ccccc4C3=O)[C@H](O)[C@H]2O1 (stereo not given in full),-0.0928,-0.585,0.244,-0.494,-0.539,-0.109,-0.27,-0.218,-0.1,-0.0472
CCOC(=O)[C@H](Cc1ccccc1)NC(=O)CCC1CC(OC(=O)NCc2ccc3c(c2)OCO3)CC2(CCCC(COC(=O)NCCCN3CCCC3=O)O2)O1 (stereo not given in full),1.35,-1.93,0.56,0.972,0.356,-0.0607,-0.229,-0.0604,0.799,0.426
COc1ccc(OC[C@H]2CN3[C@@H](CC[C@@H](C)[C@@H]3c3ccc(Br)cc3)C(=O)O2)cc1,0.191,-0.757,0.579,-0.146,-0.855,-0.176,-0.221,0.0121,0.5,0.641
O=C(NCCC[N+]1=CC=NC1c1ccccc1)N1CCCc2nc(-c3ccc(Br)cc3)ccc21 (stereo not given),0.107,-3.49,0.498,0.626,0.0894,-0.0145,0.0141,0.0481,0.0439,-0.436
Cc1ccc2[nH]c3nc(CCCn4ccnc4-c4ccccc4)nnc3c2c1,0.0596,-0.544,0.635,0.308,-1.02,-0.101,0.191,-0.344,0.666,0.335
C[C@@H](c1ccccc1)N1C(=O)[C@H]2[C@H]3[C@H](O)[C@H](O)CC(=NOCc4ccccc4)[C@@H]3CC[C@H]2C1=O,-0.233,-0.701,0.11,-0.38,-0.0198,0.0061,-0.276,0.593,0.348,0.993
CC(C)CON=C1C[C@@H](O)[C@@H](O)[C@@H]2[C@@H]3C(=O)N(Cc4ccccc4)C(=O)[C@@H]3CC[C@H]12,-0.106,-1.14,0.623,-0.144,-0.414,-0.0107,-0.324,-0.169,0.163,0.506
COCOc1ccc(Br)cc1C(=O)C=Cc1ccc2c(c1)OCO2,-0.478,-3.81,0.489,-0.978,-1.25,-0.0721,-0.2,0.0689,0.0258,0.075
